# HCMV inh = blocks human cytomegalovirus replication; HFF cells, HCMV-luciferase reporter, 72 h; stronger effect = lower value; activity change, negative = inhibition, % at 57.5 µM; actives 4.5% (n = 410,000); in the data active = activity change below about -60%; inconclusive = no clear call, values can overlap the other calls; inactive = above about -39%
#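 Inhibition of viral replication was scored as loss of reporter luminescence in HFFs infected with HCMV-luciferase (MOI 1 PFU/cell) for 72 h; compounds tested at 2 doses, normalized to buffer and Salinomycin controls.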
# HCV inhibitor = blocks hepatitis C virus; Huh7.5.1 HCVcc-Cre infection, luciferase reporter, 44 h; Potency, µM (highest dose often 41.8 µM), for inactives: at the top dose activity change, negative = inhibition, usual class: inhibitors; actives 3.4% (n = 340,000); note: potency is the fitted concentration of half-maximal effect
#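 Infectious HCVcc-Cre (~0.5 moi) was added to cells just after compound, with cells seeded 4 h earlier at 1,000 per well. Luciferase activity after 44 h culture reported infection; substrate was incubated 15 min at room temperature before reading.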
# LASV entry inh = Lassa virus entry inhibition | Lassa virus pseudotype entry inhibition, cell reporter | Potency, µM (doses to about 37.9 µM), for inactives: top-dose activity change, negative = inhibition, usual class: inhibitors | actives 1.2% (n = 300,000) | AID 540256; calls by dose curve; tested in HEK293 cells; note: potency is the fitted concentration of half-maximal effect; nearly all actives have a fitted effect of over 50% in size
# Giardia FBPA inh = blocks Giardia fructose-bisphosphate aldolase activity; A8B2U2; Potency, µM (top dose mostly 59.6 µM), inactives show at the highest dose activity, negative = inhibition, hits mostly inhibitors; actives 0.71% (n = 290,000); purified Giardia FBPA; AID 2451; note: potency is the fitted concentration of half-maximal effect; nearly all actives have a fitted effect of over 55% in size
# Target sequence (A8B2U2 whole entry, looked up): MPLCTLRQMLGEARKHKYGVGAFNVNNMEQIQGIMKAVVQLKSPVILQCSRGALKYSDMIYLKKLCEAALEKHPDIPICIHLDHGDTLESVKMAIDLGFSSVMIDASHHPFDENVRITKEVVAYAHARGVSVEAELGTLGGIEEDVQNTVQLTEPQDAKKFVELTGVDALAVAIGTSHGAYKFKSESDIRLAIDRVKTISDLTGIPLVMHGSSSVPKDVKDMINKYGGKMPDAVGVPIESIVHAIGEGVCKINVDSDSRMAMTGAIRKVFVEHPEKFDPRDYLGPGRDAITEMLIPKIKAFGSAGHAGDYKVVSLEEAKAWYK
#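 40 nM FBPA preincubated 10 min at RT with compound (up to 57.5 uM final), then substrate plus GAPDH/TPI/NAD/arsenate coupling and diaphorase/resazurin added. Fluorescence read after 20 min at RT, 525/598 nm.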
# MARV entry inh = blocks Marburg virus binding to or entry into cells | AID 540276 | actives 1.8% (n = 300,000) | Marburg virus pseudotyped entry inhibition, cell reporter | Potency, µM (titrated, usually from 37.8 µM), without a hit: at the top dose activity change, negative = inhibition, hits mostly inhibitors; calls by dose curve; tested in HEK293 cells; note: potency is the fitted concentration of half-maximal effect
# FMDV antiviral = blocks foot and mouth disease virus. FMDV antiviral cell-based qHTS. Potency, µM (top dose mostly 57.9 µM), inactives show at the highest dose activity change, negative = inhibition, most hits filed as inhibitors. actives 1.2% (n = 410,000); calls by dose curve; tested in HEK293T cells; note: read-out not given here; potency is the fitted concentration of half-maximal effect; nearly all actives have a fitted effect of over 45% in size
# The depositor's hits bear a star; ? = inconclusive; . = no result given; [ ] = another dose, or the depositor's remark. Sampled rows, rich in hits. Any-hit rate of the full collection: about 8.3%. Unless noted, calls come from the whole dose curve; as a rule, active = well fitted curve in the direction sought with a large enough effect; inconclusive = small, poorly fitted or top-dose-only effect, or another doubt; inactive = no such curve, though single readings can be large; an effect the other way counts as inactive or inconclusive. % is set by controls: 0 for no effect and ±100 for the full control effect.
SMILES,HCMV inh,HCV inhibitor,LASV entry inh,Giardia FBPA inh,MARV entry inh,FMDV antiviral
Cc1ccc(-c2nnc(NCc3nc4ccccc4[nH]3)c3ccccc23)cc1S(=O)(=O)N(C)C,-32,?,18µM*,6%,?,?
Cc1ccc(N(CC(O)Cn2c3ccccc3c3ccccc32)S(C)(=O)=O)c(C)c1 (stereo not drawn),-101*,-5%,1%,0%,16µM*,?
Cc1ccc2oc(-c3ccc(Cl)cc3)c(O)c(=O)c2c1,-77*,.,1%[46.1 µM],.,?,29%
OCCN1CCN(CCC=C2c3ccccc3Sc3ccc(Cl)cc32)CC1,.,.,.,-8%[21.7 µM],.,.
CCCOc1ccc(-c2nonc2NC(=O)c2cc(OC)c(OC)c(OC)c2)cc1OCCC,-76*,.,-20%[46.1 µM],.,-19%[46.1 µM],14%
CCCCOc1ccc(NC(=O)CSc2ccc(C(=O)O)cn2)cc1,4,.,-1%[46.1 µM],.,?,-5%
CCN(CC)c1sc(S(=O)(=O)c2ccccc2)nc1S(=O)(=O)c1ccc(C)cc1,-73*,.,?,.,?,36%
COc1ccc2c(c1)[C@@]1(OCCC=C[C@@H]1C)C(=O)N2Cc1ccc(F)cc1,.,.,?,.,28%[14.2 µM],.
Cc1ccc(-n2c3c(cc(-c4nc(-c5ccc(Cl)cc5)cs4)c2=O)C(=O)CC(C)(C)C3)cc1C,4,.,-4%[46.1 µM],.,-28%[46.1 µM],10%
CCOC(=O)c1c(NC(=O)COc2cccc3c2CCN(CC)C3=O)sc2c1CCC2,-80*,10%,-14%,4%,?,-16%
Cc1ccccc1C(=O)N1CCN(c2ccc(NC(=S)NC(=O)c3cccs3)cc2)CC1,-13,?,.,0%,.,-12%
CCCCc1c(-c2ccccc2OC)ncn1CCc1ccccc1OC,-68*,.,.,.,.,22µM*
O=C(CN1c2ccccc2Sc2ccccc21)NNC(=S)Nc1ccc(Cl)cc1,4,35µM*,-7%,16%,1%,20%
c1coc(-c2ccc3nncn3c2)c1,-2,.,.,.,.,-10%
CCCCC1OC23CCCCC2C(C#N)(C#N)C1(C#N)C(=N)O3 (stereo not drawn),-14,1%,13%,?,-4%,0%
CC(C)N1C(=S)N=C2C=C(C(F)(F)F)C=CC21 (stereo not drawn),.,.,.,.,-18%[46.1 µM],.
CCOc1ncccc1C(=O)Nc1ccc(C)c(S(=O)(=O)N2CCCCCC2)c1,-15,14µM*,.,.,.,-14%
Cc1ccc2c(c1)c(C)cc[n+]2Cc1ccccc1,-96*,?,?,-2%,10µM*,?
O=C(CCl)Nc1ccc(Oc2cnc3ccccc3n2)cc1,-104*,?,21µM*,0%,?,20µM*
CCN1C(=NCCCOC(C)C)NC(c2ccccc2)C(C(=O)OC)=C1C (stereo not drawn),.,.,?,.,-3%[14.2 µM],.
CCN(CCC#N)c1ccc(/C=N/Nc2nc(C)cc(=O)[nH]2)c(C)c1,-2,?,12%[46.1 µM],-17%,13%[46.1 µM],-1%
COc1ccc(NC(=O)c2oc3ccccc3c2NC(=O)Cc2ccc(F)cc2)c(OC)c1,-10,.,-11%[46.1 µM],.,-21%[46.1 µM],-20%
CCCn1c(CN2CCN(C(=O)OCC)CC2)nc2cc([N+](=O)[O-])ccc21,-76*,?,?,9%,?,?
Cc1ccc(C(=O)NCCn2c(C)cc3ccccc32)cc1C,-69*,.,?,.,?,-7%
Cc1cccc(Cl)c1NC(=O)N(C)c1ccccc1,54,.,.,.,.,.
CCOC(=O)c1c(NC(=O)C(NCCN(C)C)c2ccccc2)sc2c1CCCC2 (stereo not drawn),-26,0.89µM*,11µM*,11%,?,-16%
CCc1cccc(NC(=O)c2cc3c(=O)[nH]c4ccccc4c3n2C)c1,-66*,.,-15%[46.1 µM],.,5%[46.1 µM],?
O=C(CCCN1C(=O)/C(=C\c2cccs2)SC1=S)NNC(=O)c1ccncc1,-61*,6%,?,3%,-27%[46.1 µM],11%

# Source: PubChem BioAssay
